HDAC3 inh – human HDAC3 inhibition | O15379 | inhibition, % at 8.3 µM | 0.15% of 320,000 active | AID 2718 | recombinant HDAC3, fluorogenic peptide/trypsin coupled, fluorescence; in the data active = inhibition above about 26%, passing the limit was not always enough; inconclusive = no clear call, values can overlap the other calls
PKA-R1A activ – activators of PKA-R1A complex; P00514+P68181; PKA-R1A dissociation, Cy5-IP20 fluorescence polarization; scaled: DMSO 0%, 113 µM cGMP 100%; activation, % at 11.4 µM; 0.083% of 340,000 active;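 active = percent activation above the mean of all tested compounds plus 3 SD, cut at about 19% in these data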;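 also: higher means more PKAc released from R1A so a rise in polarization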
Rtt109 Vps75 – inhibitors of Candida albicans Rtt109/Vps75 histone acetyltransferase; Q5AAJ8; purified Rtt109/Vps75, ThioGlo CoA-SH fluorescence, 4 h; inhibition, % at 34.9 µM; 0.16% of 330,000 active; AID 540336;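 active = inhibition of at least 50% in every replicate; inconclusive = best replicate reaches 50% inhibition but some replicates fall short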
Target sequence (Q5AAJ8 whole entry, looked up): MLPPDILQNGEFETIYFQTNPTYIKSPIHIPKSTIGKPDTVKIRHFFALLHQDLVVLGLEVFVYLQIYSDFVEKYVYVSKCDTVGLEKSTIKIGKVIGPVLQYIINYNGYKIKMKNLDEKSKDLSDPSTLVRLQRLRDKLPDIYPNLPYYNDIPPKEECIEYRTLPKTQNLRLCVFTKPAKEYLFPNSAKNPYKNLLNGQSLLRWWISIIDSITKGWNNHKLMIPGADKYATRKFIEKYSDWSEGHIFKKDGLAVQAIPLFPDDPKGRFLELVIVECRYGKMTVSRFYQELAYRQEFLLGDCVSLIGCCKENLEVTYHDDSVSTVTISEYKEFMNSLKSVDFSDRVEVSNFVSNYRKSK
PKA-R2B activ – activators of human PKA-R2B complex; PKA-R2B holoenzyme dissociation, Cy5-IP20 fluorescence polarization; R2B truncated from residue 108, S112A mutant; 0% DMSO only, 100% 113 µM cGMP; activation, % at 11.4 µM; P22694+P31323; 0.079% of 340,000 active;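 active = activation above a cutoff set at the mean over all compounds plus 3 SD, cut at about 18% in these data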;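 also: higher means more holoenzyme dissociation and a rise in polarization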
The depositor's hits bear a star; ? = inconclusive; nt = no result shown; + = active, no number. Only some compounds are listed: those with a hit (about 0.43% of all), similar ones and a draw of the others.

SMILES | HDAC3 inh | PKA-R1A activ | Rtt109 Vps75 | PKA-R2B activ
COc1ccc(C(C(=O)NCC2CCCO2)N(C(=O)CNC(=O)c2ccco2)c2ccccc2)cc1OC (stereo not drawn) | -6 | 7 | -2 | 4
CCOC(=O)C1=C(c2ccccc2)NC(SCC(=O)Nc2ccc(C)cc2)=C(C#N)C1c1ccco1 (stereo not drawn) | 4 | -3 | 4 | 3
CC(C)(C)[C@H]1C=C(C(=O)O)O[C@@H](OCc2ccc(CO)cc2)C1 | 1 | -9 | 3 | 7
O=C(CNC(=O)c1ccc(Cl)cc1)c1ccc(Cl)cc1 | -3 | -7 | -5 | 0
O=C(C[n+]1cc(-c2ccc(Cl)c(Cl)c2)n2c1CCC2)N1c2ccccc2Sc2ccccc21 | 3 | -3 | 57* | 4
O=c1c2ccccc2sn1-c1cc(S(=O)(=O)N2CCOCC2)ccc1N1CCOCC1 | 18 | -9 | 122* | -2
Cc1ccc(-n2sc3ccccc3c2=O)cc1 | 52* | -12 | 5 | -4
Cc1ccc(C2=NC(C)(C)N=C2SCC(=O)Nc2ccc(Cl)cc2)cc1 | 11 | -9 | 99* | -1
Cn1c(=O)[nH]c(=O)c2c1[nH]c(=S)n2CCCc1ccccc1 | nt | -1 | -9 | 6
CCSS(=O)(=O)c1cccc2cccnc12 | 1 | nt | 154* | nt
CCOC(=O)C1=C(C)NC(C)=C(C(=O)OCC)C1C(=O)OCC(=O)NCCc1ccc(S(N)(=O)=O)cc1 | 0 | 6 | 53* | 4
O=C(NCCCn1ccnc1)C(F)(F)C(F)(F)C(=O)NCCCn1ccnc1 | -2 | 0 | -11 | 1
COc1ccccc1C(=O)NCC(=O)OCC(=O)N(CC(C)C)c1c(N)n(Cc2ccccc2)c(=O)[nH]c1=O | 0 | -2 | 11 | -7
Cc1cccc(N2C(=O)C(Cl)=C(N3CCOCC3)C2=O)c1 | 1 | -1 | 113* | 12
COc1ccc(OC)c(Nc2ncnc3ccc(Br)cc23)c1 | 3 | 6 | -3 | -7
Cc1ccc(NC(=S)NC(=O)C2CCCC2)c(Br)c1 | 2 | 2 | 1 | -4
CCCCCCC(=O)N(O)C1CC(=O)N(c2ccc(Cl)cc2)C1=O (stereo not drawn) | 63* | -2 | -4 | -12
COc1ccc(S(=O)(=O)n2nc(OC(=O)c3cccs3)cc2N)cc1 | 95* | 2 | 4 | 0
COc1ccc(CC(=O)N[C@@H]2c3cc(OC)c(OC)cc3C[C@H]2O)cc1 | nt | -4 | -8 | 0
COc1ccc(-c2nc(-c3cccs3)no2)cc1 | 2 | 5 | 52* | -16
CCN1/C(=C/C=C/c2sc3ccccc3[n+]2CC)Sc2ccccc21 | -1 | -15 | 66* | -12
CCCc1nn(C)c2c(=O)[nH]c(-c3cc(S(=O)(=O)Nc4ccc(NC(C)=O)cc4)ccc3OCC)nc12 | -2 | -10 | 7 | -2
O=C1CSC(=S)N1/N=C/c1ccc(O)c(O)c1O | 5 | 1 | 196* | 4
CCC(C)c1c(O)nc(SCC(=O)c2ccccc2)[nH]c1=O (stereo not drawn) | 33* | -7 | -142 | -2
CC(=O)Oc1oc(-c2ccccc2)nc1/C=N/c1ccccn1 | 84* | 1 | 0 | -10
SMILES | HDAC3 inh | PKA-R1A activ | Rtt109 Vps75 | PKA-R2B activ
CCOC(=O)c1c(C)[nH]c(C)c1C(=O)CSc1nc2ccccc2c(=O)n1-c1ccc(Cl)cc1 | 6 | -11 | -1 | -10
CC(C)CC(COCc1ccc(C(F)(F)F)cc1)N1CCN(C(=O)c2ccc(C(F)(F)F)cc2)CCC1=O (stereo not drawn) | 39* | -8 | -4 | 2
CC1=[N+](C)c2c(ccc3cccnc23)C1(C)C | nt | 24* | 13 | 31*
Cc1ccc2nc(NC(=O)COC(=O)c3cccnc3)sc2c1 | -7 | 7 | -3 | -4
COc1ccccc1OCC(=O)NCCSCc1cccc(Cl)c1 | 0 | 0 | -4 | -8
CCCC(=O)n1nc(-c2ccccc2)nc1SC | 32* | -8 | -10 | -1
COc1ccc(C2NC(=O)C(C#N)=C(S)N2c2cccc(C)c2)cc1OC (stereo not drawn) | 1 | -7 | 74* | 5
O=C(CSc1nnc(SCc2cccc3ccccc23)s1)Nc1ccc(C(=O)O)cc1 | 7 | -11 | 15 | 10
CS(=O)(=O)n1nc(OC(=O)c2cccs2)cc1N | 93* | 0 | -9 | -9
COc1ccc(S(=O)(=O)n2nc(OC(=O)c3ccc(C)cc3)cc2N)cc1 | 61* | -14 | 1 | 0
CCOc1ccccc1N1CCN(C(=O)c2cccc(-c3ccc(O)cc3)c2)CC1 | 13 | 3 | 12 | 1
CC(N)c1ccc(Cl)cc1Cl (stereo not drawn) | -2 | 3 | -10 | 3
CC(=O)c1ccc(NS(=O)(=O)c2ccccc2)cc1 | 18 | -3 | 4 | -1
CCCN1C=CC(=C2C(=O)c3ccccc3C2=O)C=C1 | 13 | 3 | 7 | 9
CCn1c(SCC(=O)Nc2cc(OC)c(OC)c(OC)c2)nnc1-c1cccs1 | nt | -10 | 63* | -16
O=C(CSc1ncnc2scc(-c3ccc(F)cc3)c12)c1ccc2c(c1)OCCO2 | 81* | -2 | -3 | 0
COc1ccc(Br)cc1CN(C)C(C)C(=O)Nc1cccc(C(C)=O)c1 (stereo not drawn) | ? | -19 | 53* | 0
CCC(C(=O)NC(C)(C)C)N(Cc1ccc(F)cc1)C(=O)c1snc(C(N)=O)c1N (stereo not drawn) | -3 | -1 | 9 | -1
COC(=O)c1cccc(-n2sc3ccccc3c2=O)c1 | 67* | -13 | 130* | -14
CCOC(=O)C[N+](CC)(CC)CC#Cc1ccccc1 | -4 | 0 | 14 | -1
N#Cc1ccc(OCC(=O)OCC(=O)Nc2sccc2C(N)=O)cc1 | 0 | -9 | 8 | -1
COc1ccc(OC)c(S(=O)(=O)NCC(=O)O)c1 | -2 | 0 | -15 | -3
CC1=C(C(=O)OC2CCCCCC2)C(c2ccc(C)o2)C2=C(CCCC2=O)N1 (stereo not drawn) | 6 | -15 | nt | -18
CCOC(=O)C1=C(C)Nc2ccccc2S1 | 2 | 7 | 51* | -3
CCOc1ccccc1N1CCN(C(=O)c2ccncc2)CC1 | -3 | 1 | 51* | 9
COc1ccc(C)cc1NC(=O)c1cc(C2CC2)nc2c1c(C)nn2C1CCS(=O)(=O)C1 (stereo not drawn) | nt | 2 | 4 | -1
COc1ccc(C2CC(=O)C(C=NCCO)=C(O)C2)cc1 (stereo not drawn) | -3 | -6 | 54* | 0
CCCC(=O)N(c1ccc2oc(=O)sc2c1)S(=O)(=O)c1cccs1 | 7 | -1 | 124* | 7
O=C(O)C1CCc2sc3[nH]c(=S)n(-c4ccccc4)c(=O)c3c21 (stereo not drawn) | 9 | 3 | 105* | 4
Cc1c(C(=O)N2CCC[C@H]2CO)oc2c(F)cccc12 | 1 | -13 | 57* | -5

Screening data deposited in PubChem BioAssay by several laboratories.
